For 39 compounds, growth results are on record in PubChem BioAssay (NCI).

SMILES strings stand for the structures. Compounds without any hit were thinned out: in the full panel of roughly 83,000, 20% have a hit.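 The test compound was applied at a single concentration to cells in 96-well plates for 48 hours, and percent growth was recorded.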 Calls of active or inactive are those of the source. The calls were made as follows: active = growth percent below 10; inactive = the rest.

The subject of one experiment is T-47D breast. As to the kind of experiment: NCI-60 one-dose screen, 48 h (100 = growth as untreated, 0 = no growth, -100 = all killed). The note with it: 10 µM unless noted.
On to `CC(=O)N1N=C(c2ccc(Nc3nc(NCCO)nc(NCCO)n3)cc2)CC1c1ccc(Cl)cc1` (stereo not given), for which the growth is 66.2% (inactive). On the same count and under the same terms, the same measure for `COC(=O)C1=CCC(n2cnc3c(N)ncnc32)O1` (stereo not given): 102% (inactive); for `Cc1nn(-c2ccccc2)c2nc(N)c(C3=NCCO3)nc12`: 77.5% (inactive); for `CCCc1n(Cc2ccc3ccccc3c2)cc[n+]1Cc1ccc2ccccc2c1`: -3.21% (active).

Take `BrC1CC(Br)c2c1c1c(c3c2C(Br)CC3Br)C(Br)CC1Br` (stereo not given): the growth is 91.8% (inactive). Same read-out and setting: the figure for `O=C(CNc1ccc2c(c1)C(=O)c1ccccc1C2=O)Nc1ccc2c(c1)C(=O)c1ccccc1C2=O` is -65.5% (active). Same read-out and setting: the figure for `Cc1ccc(NC(=O)c2sc3nc4c(cc3c2N)C(=O)CCC4)cc1` is 94.7% (inactive). The same measure, in the same setting: the same measure for `CCCCCCCCN(CCO)CCCCCCCC`: 97.6% (inactive); for `COc1cc(-c2nc3nc4sc(C)c(C)c4c(=O)n3[nH]2)cc(OC)c1OC`: 57% (inactive); for `COC(=O)Nc1ccc2ccc3c(NC(=O)OC)ccc4ccc1c2c43` (tested in a mixture with another compound): 49.6% (inactive).

With `COc1ccc(Cl)cc1Nc1nc(C(F)(F)F)ccc1C(=O)N/N=C/c1c(Cl)cccc1Cl`, the growth was 42.2% (inactive). On the same count and under the same terms, the figure for `O=C(/C=C/c1cccc(O)c1)c1cccc(-n2cc(-c3ccccc3)[nH]c2=O)c1` is 21.1% (inactive); for `COc1ccc2c(=O)c(OC)c(-c3cc(OC)c(OC)c(OC)c3)oc2c1` it is 76.1% (inactive). For `CC(=O)Nc1ccc(C(=O)COc2cccc(/C=C3\CCc4ccccc4C3=O)c2)cc1`, the growth was 67.9% (inactive).

Regarding `O=C1Nc2ccc(Cl)cc2[C@@](C#CC2CC2)(C(F)(F)F)O1`, the growth is 70.4% (inactive). On the same count and under the same terms, the same measure for `CC(C)N(Cc1ccccc1)c1c(Cl)ssc1=O`: 98.9% (inactive); for `CCCCCc1c(C)[nH]c(/C=C2\N=C(c3ccc[nH]3)C=C2OCc2ccccc2)c1C`: -77.7% [100 µM] (active).

Consider `COc1cc(/C=C/C(=O)CC(=O)/C=C/c2ccc(OC(=O)C3C4CC5CC(C4)CC3C5)c(OC)c2)ccc1OC(=O)C1C2CC3CC(C2)CC1C3` (stereo not given), for which the growth was 99.4% (inactive). Consider `CC[C@H]1CN2CCc3cc(OC)c(OC)cc3C2C[C@@H]1CC1NCCc2cc(OC)c(OC)cc21` (stereo not given in full), for which the growth is -15.1% (active). On the same count and under the same terms, the same measure for `Cc1ccc(S(=O)(=O)NCCN2c3nc4ccccc4cc3Sc3cc4ccccc4nc32)cc1`: 62.5% (inactive); for `Cn1cnc([N+](=O)[O-])c1Sc1nc(N)nc2nc[nH]c12`: 47.2% (inactive); for `O=c1oc2c(cc1-c1ccc([N+](=O)[O-])cc1)C(O)Oc1ccccc1-2` (stereo not given): 75.3% (inactive). On to `CCCCCc1c(C)[nH]c(/C=C2\N=C(c3ccc[nH]3)C=C2Oc2ccc(Cl)cc2)c1C`, for which the growth is -38.1% [100 µM] (active). On the same count and under the same terms, the figure for `CC1C(C)N(C(=O)CCl)c2ccccc2N1C(=O)CCl` (stereo not given) is -42% (active); for `Nc1nc(NC2CC2)c2ncn(C3C=CC(CO)C3)c2n1` (stereo not given) it is 110% (inactive). Same read-out and setting: the same measure for `O=C(CNC(=O)c1cccc2ccccc12)Nc1ccccc1Oc1ccc(O)cc1`: 36.5% [5 µM] (inactive).

The next experiment deals with BT-549 breast. The experiment is described as above. The following applies: 10 µM unless noted.
`CCN(CC)CCOCC[C@H]1CC[C@H]2[C@@H]3[C@H](C)Cc4cc(OS(N)(=O)=O)ccc4[C@H]3CC[C@]12C`: the growth was -53.4% (active). Same read-out and setting: the same measure for `CCN(CC)c1ccc(/C=C/C(=O)c2cccc(NS(C)(=O)=O)c2)cc1`: 58.3% (inactive); for `C/C(=C\CCc1ccoc1)CC/C=C(\C)CCCC1COC(=O)C1` (stereo not given): 108% (inactive); for `O=C(COc1ccc(/C=C2\Cc3ccccc3C2=O)cc1)c1ccc(Cl)cc1`: 113% (inactive).

With `O=C(Nc1cccc(-n2cc(-c3ccncc3)c(-c3cc(O)cc(Cl)c3)n2)c1)Nc1ccc(Cl)c(Cl)c1`, the growth is 0.544% (active).

On to `CCc1nn2c(-c3ccc(Cl)cc3C)c(-c3cc(OC)c(OC)c(OC)c3)nc2s1`, for which the growth is 101% (inactive). Take `C[N+]1(C)C2CC[C@@H]1CC(OC(=O)C(O)c1ccccc1)C2` (stereo not given in full): the growth is 99.6% (inactive). Take `COc1ccc2c(c1)sc1nc(-c3ccc(Br)cc3)cn12`: the growth was 120% (inactive).

Turning to `O=C(COc1cccc(/C=C2\Cc3ccccc3C2=O)c1)c1ccc(Cl)cc1`, the growth was 99.4% (inactive). In the case of `O=C1C2C(C(=O)N1CC[Se][Se]CCN1C(=O)C3C(C1=O)[C@H]1C=C[C@@H]3C1)[C@H]1C=C[C@@H]2C1` (stereo not given in full), the growth was -40.3% (active). As to `COC(=O)[C@H]1[C@H]2C[C@@H]3c4[nH]c5cc(OC)ccc5c4CCN3C[C@H]2C[C@@H](OC(=O)/C=C/c2cc(OC)c(OC)c(OC)c2)[C@@H]1OC`, the growth is 67.8% (inactive). On the same count and under the same terms, the figure for `CC1C(=O)NC2=Nc3ccccc3C(=O)NN21` (stereo not given) is 96.9% (inactive); for `C[C@H]1c2cccc(O)c2C(O)=C2C(=O)[C@]3(O)C(O)=C(C(N)=O)C(=O)[C@@H](N(C)C)[C@@H]3[C@@H](O)[C@@H]21` it is 33.8% (inactive). With `CC(=O)N1N=C(c2ccc(Nc3nc(NCCO)nc(NCCO)n3)cc2)CC1c1ccc(Cl)cc1` (stereo not given), the growth was 87.9% (inactive). Still for that read-out and setting: the figure for `COC(=O)C1=CCC(n2cnc3c(N)ncnc32)O1` (stereo not given) is 114% (inactive); for `Cc1nn(-c2ccccc2)c2nc(N)c(C3=NCCO3)nc12` it is 92.6% (inactive). On the same count and under the same terms, the figure for `CCCc1n(Cc2ccc3ccccc3c2)cc[n+]1Cc1ccc2ccccc2c1` is -32.2% (active); for `BrC1CC(Br)c2c1c1c(c3c2C(Br)CC3Br)C(Br)CC1Br` (stereo not given) it is 125% (inactive). For `O=C(CNc1ccc2c(c1)C(=O)c1ccccc1C2=O)Nc1ccc2c(c1)C(=O)c1ccccc1C2=O`, the growth is -80.4% (active). On the same count and under the same terms, the figure for `Cc1ccc(NC(=O)c2sc3nc4c(cc3c2N)C(=O)CCC4)cc1` is 86.4% (inactive); for `CCCCCCCCN(CCO)CCCCCCCC` it is 106% (inactive); for `COc1cc(-c2nc3nc4sc(C)c(C)c4c(=O)n3[nH]2)cc(OC)c1OC` it is 77.8% (inactive). On the same count and under the same terms, the same measure for `COC(=O)Nc1ccc2ccc3c(NC(=O)OC)ccc4ccc1c2c43` (tested in a mixture with another compound): 63.2% (inactive). Still for that read-out and setting: the same measure for `COc1ccc(Cl)cc1Nc1nc(C(F)(F)F)ccc1C(=O)N/N=C/c1c(Cl)cccc1Cl`: 48.6% (inactive); for `O=C(/C=C/c1cccc(O)c1)c1cccc(-n2cc(-c3ccccc3)[nH]c2=O)c1`: 7.56% (active); for `COc1ccc2c(=O)c(OC)c(-c3cc(OC)c(OC)c(OC)c3)oc2c1`: 117% (inactive). Regarding `CC(=O)Nc1ccc(C(=O)COc2cccc(/C=C3\CCc4ccccc4C3=O)c2)cc1`, the growth was 66% (inactive). Same read-out and setting: the figure for `O=C1Nc2ccc(Cl)cc2[C@@](C#CC2CC2)(C(F)(F)F)O1` is 117% (inactive). Still for that read-out and setting: the figure for `CC(C)N(Cc1ccccc1)c1c(Cl)ssc1=O` is 90.9% (inactive); for `CCCCCc1c(C)[nH]c(/C=C2\N=C(c3ccc[nH]3)C=C2OCc2ccccc2)c1C` it is -94.6% [100 µM] (active); for `COc1cc(/C=C/C(=O)CC(=O)/C=C/c2ccc(OC(=O)C3C4CC5CC(C4)CC3C5)c(OC)c2)ccc1OC(=O)C1C2CC3CC(C2)CC1C3` (stereo not given) it is 108% (inactive).

In the case of `CC[C@H]1CN2CCc3cc(OC)c(OC)cc3C2C[C@@H]1CC1NCCc2cc(OC)c(OC)cc21` (stereo not given in full), the growth was -11% (active). On the same count and under the same terms, the same measure for `Cc1ccc(S(=O)(=O)NCCN2c3nc4ccccc4cc3Sc3cc4ccccc4nc32)cc1`: 46.2% (inactive). The same measure, in the same setting: the figure for `Cn1cnc([N+](=O)[O-])c1Sc1nc(N)nc2nc[nH]c12` is 43.4% (inactive). Still for that read-out and setting: the same measure for `O=c1oc2c(cc1-c1ccc([N+](=O)[O-])cc1)C(O)Oc1ccccc1-2` (stereo not given): 97.1% (inactive); for `CCCCCc1c(C)[nH]c(/C=C2\N=C(c3ccc[nH]3)C=C2Oc2ccc(Cl)cc2)c1C`: 0.41% [100 µM] (active). Regarding `CC1C(C)N(C(=O)CCl)c2ccccc2N1C(=O)CCl` (stereo not given), the growth is -86.4% (active). Still for that read-out and setting: the figure for `Nc1nc(NC2CC2)c2ncn(C3C=CC(CO)C3)c2n1` (stereo not given) is 115% (inactive); for `O=C(CNC(=O)c1cccc2ccccc12)Nc1ccccc1Oc1ccc(O)cc1` it is 58.5% [5 µM] (inactive).
